GPR151 ag: activators of human GPR151, primary screen, cell-based, PathHunter beta-arrestin, luminescence. G-protein coupled receptor 151 (Homo sapiens), Q8TDV0. PathHunter beta-arrestin GPR151 cells. activation, % at 11.2 µM. actives 1% (n = 650,000). AID 1508602, 2020; in the data active = activation above about 4.9%;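 also: 0% = median of compound wells and 100% = cells with positive control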
TEAD-YAP block: TEAD-YAP interaction inhibition, primary screen, TEAD-YAP interaction inhibitor project, luminescence, HEK-TIYL cells. TEAD-Gal4/YAP UAS-luciferase luminescence. inhibition, % at 9.12 µM. actives 1.4% (n = 640,000). AID 1259422, 2018; in the data active = inhibition above about 32%;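 also: 0% = median of test compound wells and 100% = reference inhibitor wells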
FBW7 act: FBW7 E3 ligase activators, primary screen, biochemical, AlphaScreen, human; AlphaScreen FBW7–phospho-cyclin E peptide binding, activator screen; normalized activity (activation), % at 26.1 µM; actives 0.13% (n = 650,000); F-box/WD repeat-containing protein 7 (Homo sapiens), Q969H0; in the data active = normalized activity above about 1.9%;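 also: purified mutant Fbw7 with reduced substrate affinity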
MITF primary: MITF inhibitors, primary screen, biochemical, AlphaScreen, human; inhibition, % at 2.6 µM; actives 0.91% (n = 650,000); AID 1259374, 2018; AlphaScreen MITF homodimerization, bead proximity signal; Microphthalmia-associated transcription factor (Homo sapiens), O75030; in the data active = inhibition above about 50%;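 also: 0% = vehicle wells with protein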
Target sequence (O75030 whole entry, looked up): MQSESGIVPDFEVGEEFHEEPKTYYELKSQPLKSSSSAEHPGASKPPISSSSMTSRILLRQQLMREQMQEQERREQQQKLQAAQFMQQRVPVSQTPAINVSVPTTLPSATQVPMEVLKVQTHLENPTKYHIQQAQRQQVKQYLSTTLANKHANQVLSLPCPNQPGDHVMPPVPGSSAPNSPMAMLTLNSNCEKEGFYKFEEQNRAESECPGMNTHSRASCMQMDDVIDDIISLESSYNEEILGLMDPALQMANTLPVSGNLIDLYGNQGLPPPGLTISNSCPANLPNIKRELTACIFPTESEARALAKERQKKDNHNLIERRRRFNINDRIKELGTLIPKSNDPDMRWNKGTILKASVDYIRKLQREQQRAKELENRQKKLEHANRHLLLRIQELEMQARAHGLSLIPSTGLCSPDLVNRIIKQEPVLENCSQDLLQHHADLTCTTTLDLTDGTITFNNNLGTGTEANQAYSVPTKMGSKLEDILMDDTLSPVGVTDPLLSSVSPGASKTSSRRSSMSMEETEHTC
GPR151 conf act: GPR151 activators, triplicate retest, confirmation, cell-based, PathHunter beta-arrestin, luminescence. shares compounds with GPR151 ag. GPR151 PathHunter beta-arrestin cells, 90 min; % of EA-reagent control over plate median. activation, % at 11.2 µM. 6,700 tested, under 10 active;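 active = mean percent activation across replicates above the confirmation screen cutoff of 4.91%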
GPR119 counter: GPR119 activators in beta-arrestin cells, counter-screen for GPR151 activator project, cell-based, PathHunter beta-arrestin, luminescence, triplicate | 90 min; 0 = compound-well median, 100 = enzyme-acceptor control | shares compounds with GPR151 ag | actives 0.3% (n = 6,700) | activation, % at 11.2 µM;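 active = mean percent activation in the counterscreen above 29.09%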;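 also: counterscreen on off-target GPR119 to flag nonselective hits from the GPR151 activator screen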
Starred values were filed as active, the others as inactive; / = not tested or not shown. Shown are actives, neighbours in structure and some others; about 3.4% of the full set was active somewhere.

SMILES	GPR151 ag	TEAD-YAP block	FBW7 act	MITF primary	GPR151 conf act	GPR119 counter
CCOc1cc(C)c(C(C)C)cc1S(=O)(=O)NC1CC(C)(C)NC(C)(C)C1	7.9*	-4	0	-4	0	2
Cc1ccc(COc2c(Br)cc(/C=C(\C#N)c3nn(CCO)c(N)c3C#N)cc2Br)cc1	6.9*	-4	0	7	0	5
Cc1ccc(N2C(c3ccc(N(C)C)cc3)C(=O)C2N2C(=O)c3ccccc3C2=O)cc1 (stereo not given)	8.4*	-1	1	23	0	4
COc1cc(C)c(C)cc1S(=O)(=O)NC1CCCCC1C (stereo not given)	8.8*	2	0	5	0	8
NS(=O)(=O)c1ccc(CCNC(=O)CSc2nc(NC3CCCCC3)c3ccccc3n2)cc1	5.1*	2	0	4	-1	-4
COc1ccc(C(=O)Nc2cccc(Cl)c2C)cc1OC	1	-21	0	2	/	/
O=C(Nn1c(SCc2ccccc2Cl)nc2ccsc2c1=O)c1ccccc1	0	-5	0	7	/	/
CCOC(=O)c1sc(NC(=O)CSc2nc3ccc(C)cc3cc2C#N)nc1C	-1	-6	0	12	/	/
COc1cc(Nc2cc(-c3ccc(C(N)=O)cc3)nc(N)n2)cc(OC)c1OC	12*	-3	0	6	2	-3
CCOc1ccccc1OCCOCCN1CC(C)CC(C)C1 (stereo not given)	-1	2	0	3	/	/
CSc1ccc(-c2cc(=O)c3ccccc3o2)cc1	-1	-61	-1	5	/	/
Cc1cc2c(cc1C)-c1nc3ccccc3cc1C2=O	-3	-30	0	4	/	/
O=[N+]([O-])c1cccc(NC(=S)Nc2cccnc2)c1	0	7	0	0	/	/
CC(C)NC(=O)C(=O)NCC(c1ccco1)N1CCN(c2ccccc2)CC1 (stereo not given)	2	-5	0	-8	/	/
COc1ccc(COCC(O)CN2CCN(C(C)=O)CC2)cc1 (stereo not given)	-1	1	0	22	/	/
Cc1ccc(-c2csc(NC(=O)c3cc4ccccc4oc3=O)n2)cc1	-1	-8	0	1	/	/
COc1ccc(CCN(C)C2CCCN(Cc3c(C)nn(C)c3Cl)C2)cc1OC (stereo not given)	5.9*	9	0	12	0	4
Cc1ccccc1OCC(=O)NNC(=O)C1c2ccccc2Oc2ccccc21	6.0*	7	0	7	-1	-2
CC(=O)C1C2=C(CC(C)(C)CC2=O)OC2=C1C(=O)CC(C)(C)C2	6.7*	-12	0	3	0	-4
CCOc1cc(/C=N/NS(C)(=O)=O)ccc1O	9.0*	15	0	11	0	-6
Cc1c(Cl)cccc1NC(=O)c1cc([N+](=O)[O-])ccc1N1CCN(C)CC1	6.2*	11	0	0	1	19
O=c1[nH]c2ccc(Br)cc2[nH]c1=O	1	3	0	1	/	/
Cc1ccc(-n2c3c(cc(C(=O)NCC4CCCO4)c2=O)C(=O)CC(C)(C)C3)cc1 (stereo not given)	11*	7	0	-3	1	-3
COC(=O)c1ccc(OCC2c3cc(OC)c(OC)cc3CCN2C(=O)c2cccc(OC)c2OC)cc1 (stereo not given)	5.3*	-13	0	0	1	1
CS(=O)(=O)N(CC(=O)NCc1ccncc1)c1ccc2c(c1)OCO2	-1	5	1	19	/	/
SMILES	GPR151 ag	TEAD-YAP block	FBW7 act	MITF primary	GPR151 conf act	GPR119 counter
O=C(Nc1ccc(Br)cc1)Nc1nnc(N2CCCC2)s1	-2	3	0	14	/	/
COc1cccc(/C=N\NC(=O)c2cnccn2)c1O	5.3*	-14	-1	38	0	1
COc1ccc(CCNS(=O)(=O)c2ccc(S(=O)(=O)N3CCOCC3)cc2)cc1	5.6*	5	0	5	1	2
O=C1CCCC2=C1C(c1ccc(OCc3ccccc3F)cc1)C1=C(CCCC1=O)O2	4	-1	0	7	/	/
O=[N+]([O-])c1ccccc1CNc1ccc(F)c(Cl)c1	5.9*	-10	0	7	0	0
COc1ccc(S(=O)(=O)CCC(=O)Nc2cccc(C(F)(F)F)c2)cc1	-1	6	0	2	/	/
